Experimental data from the supplement of paper PMC7726561.

Biological target: HLA-C*04:01
Assay: thermal melting temperature (Tm) of peptide-HLA complex; higher = more thermostable pHLA complex
Settings: C1R-A*02:01
Procedure: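 Endogenous HLA-C*04:01 ligands were detected in the thermostability assays of both the C1R-A*02:01 and C1R-B*07:02 lines. Lysates were heated 10 min at 37-73 °C and pHLA immunoprecipitated with W6/32. Peptides were quantified by DIA-MS and Tm was taken from a logistic sigmoid fit.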

**Q.** For HFDPEVYL, which thermal melting temperature is on record?
**A.** 54.6 °C

**Q.** How did the thermal melting temperature turn out when YFDPANGKF was run?
**A.** 57.6 °C

**Q.** How did the thermal melting temperature turn out when AWDIAIATM was run?
**A.** 50.9 °C

**Q.** How did the thermal melting temperature turn out when NPDDVFREF was run?
**A.** 61.2 °C

**Q.** For SFDDTNEKF, which thermal melting temperature is on record?
**A.** 49.8 °C

**Q.** With VLDDKLVFV as the sequence, how does the thermal melting temperature read?
**A.** 61.8 °C

**Q.** Which thermal melting temperature does the source give for IWDETPLYF here?
**A.** 50.8 °C

**Q.** For IFSEKPVFV, which thermal melting temperature is on record?
**A.** 60 °C

**Q.** With IYDPNLAFL as the sequence, how does the thermal melting temperature read?
**A.** 58.9 °C

**Q.** With LFHPSNVEM as the sequence, how does the thermal melting temperature read?
**A.** 46 °C

**Q.** For QFDNYGEEF, which thermal melting temperature is on record?
**A.** 50.8 °C

**Q.** For VIDEPVRL, which thermal melting temperature is on record?
**A.** 50 °C

**Q.** With FYDERIVVV as the sequence, how does the thermal melting temperature read?
**A.** 63.9 °C

**Q.** For FFEVSPVSF, which thermal melting temperature is on record?
**A.** 49.9 °C

**Q.** FWDDAVKEV was tested. Which thermal melting temperature did it give?
**A.** 46.6 °C

**Q.** VFDEAVRV was tested. Which thermal melting temperature did it give?
**A.** 52.4 °C

**Q.** For VTDPRVVDL, which thermal melting temperature is on record?
**A.** 53.8 °C

**Q.** VFDVLDGEEM was tested. Which thermal melting temperature did it give?
**A.** 53.4 °C

**Q.** How did the thermal melting temperature turn out when VFDEAIRAV was run?
**A.** 61.2 °C

**Q.** Which thermal melting temperature does the source give for VWDLFPEADKV here?
**A.** 54.5 °C

**Q.** For FFDEVVKQM, which thermal melting temperature is on record?
**A.** 58.8 °C

**Q.** TYEGKPIFL was tested. Which thermal melting temperature did it give?
**A.** 52.9 °C

**Q.** With LWDSAVSHF as the sequence, how does the thermal melting temperature read?
**A.** 55.1 °C

**Q.** For FYDVQFKEL, which thermal melting temperature is on record?
**A.** 53.1 °C

Same assay, conditions: C1R-B*07:02

**Q.** With HFDPEVYL as the sequence, how does the thermal melting temperature read?
**A.** 53.2 °C

**Q.** For YFDPANGKF, which thermal melting temperature is on record?
**A.** 57.5 °C

**Q.** With AWDIAIATM as the sequence, how does the thermal melting temperature read?
**A.** 49.6 °C

**Q.** With NPDDVFREF as the sequence, how does the thermal melting temperature read?
**A.** 62.7 °C

**Q.** For SFDDTNEKF, which thermal melting temperature is on record?
**A.** 48.2 °C

**Q.** Which thermal melting temperature does the source give for VLDDKLVFV here?
**A.** 48.9 °C

**Q.** With IWDETPLYF as the sequence, how does the thermal melting temperature read?
**A.** 51.8 °C

**Q.** How did the thermal melting temperature turn out when IFSEKPVFV was run?
**A.** 57 °C

**Q.** Which thermal melting temperature does the source give for IYDPNLAFL here?
**A.** 56 °C

**Q.** For LFHPSNVEM, which thermal melting temperature is on record?
**A.** 46.4 °C

**Q.** How did the thermal melting temperature turn out when QFDNYGEEF was run?
**A.** 55.5 °C

**Q.** How did the thermal melting temperature turn out when VIDEPVRL was run?
**A.** 50.3 °C

**Q.** For FYDERIVVV, which thermal melting temperature is on record?
**A.** 62.3 °C

**Q.** For FFEVSPVSF, which thermal melting temperature is on record?
**A.** 46.6 °C

**Q.** Which thermal melting temperature does the source give for FWDDAVKEV here?
**A.** 48.3 °C

**Q.** For VFDEAVRV, which thermal melting temperature is on record?
**A.** 50.6 °C

**Q.** How did the thermal melting temperature turn out when VTDPRVVDL was run?
**A.** 52.7 °C

**Q.** Which thermal melting temperature does the source give for VFDVLDGEEM here?
**A.** 60.9 °C

**Q.** For VFDEAIRAV, which thermal melting temperature is on record?
**A.** 61.5 °C

**Q.** Which thermal melting temperature does the source give for VWDLFPEADKV here?
**A.** 52.4 °C

**Q.** With FFDEVVKQM as the sequence, how does the thermal melting temperature read?
**A.** 60.5 °C

**Q.** With TYEGKPIFL as the sequence, how does the thermal melting temperature read?
**A.** 51.5 °C

**Q.** For LWDSAVSHF, which thermal melting temperature is on record?
**A.** 55.6 °C

**Q.** Which thermal melting temperature does the source give for FYDVQFKEL here?
**A.** 52.5 °C
